# Laboratory results as given in PubChem BioAssay (NCATS).
# Results filed as inconclusive are left out. Unmarked numbers belong to inactive results. Active and inactive are the calls of the source. The call rests on the fitted dose curve; in most records, active means well fitted inhibition curve with a large enough effect; inconclusive means small, poorly fitted or top-dose-only effect; inactive means flat fitted curve, though single readings scatter. Where a SMILES comes first, the peptide text is derived from it. Bridges are numbered along the chain shown (N, C = ends). [ ]: non-standard residue; d: D form. NMeY = CN[CH](Cc1ccc(O)cc1)C(=O)O
# Tests used:
# Assay in all cases: Cytotoxic Profiling of Annotated Libraries Using Quantitative High-Throughput Screening (AID 1296008); further: nearly all actives have a fitted effect of over 60% in size
# Conditions in all cases: Five cell lines viability, CellTiter-Glo ATP luminescence, 48-72 h; max response: hits give low values
# [1] = system: HEK293
# In short: (§1)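 Cytotoxicity was measured as CellTiter-Glo ATP luminescence, read after 10 min at room temperature. Compound treatment of the cells lasted 48 or 72 hr at 37 degrees Celsius in a qHTS format.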
# [2] = system: HaCat
# In short: as §1
# [3] = system: KB-3-1
# In short: as §1
# [4] = system: CRL-7250
# In short: as §1
# On the % scale 0 is the no-effect control and ±100 the full control effect; potency means the concentration at half of the fitted maximal effect.
structure (smiles),measurement,setting,value
CCCCC1CCN(CCCC(=O)c2ccccc2C)CC1,Potency,[1],16.4 µM (active)
same,max response,[2],-61.6%
same,max response,[3],-21.4%
CC(C)(O)/C=C/C1=CC(=O)[C@@](C)(O)C[C@H]1O,max response,[4],-5.51%
same,max response,[2],4.28%
same,max response,[3],7.85%
COc1cc2c3c(cc4ccccc4c3c1O)NC2=O,max response,[4],4.86%
same,outcome,[3],inactive
COC(=O)C1=CO[C@@H](O[C@@H]2O[C@H](CO)[C@@H](O)[C@H](O)[C@H]2O)[C@H]2[C@@H]1CC(OC)O[C@@H]2C (some centres not stated),outcome,[4],inactive
same,max response,[2],-16.4%
same,max response,[3],3.52%
CCc1c(C)nc2c(-c3cnn(-c4cc(CO)ccn4)c3)c[nH]n2c1=O,max response,[4],-0.312%
same,max response,[3],-1.88%
C[C@@]12CC[C@@H]3[C@@](CC[C@H]4[C@@]3(C)CCC[C@@]4(C)C(=O)O)(CC1=O)C2,max response,[4],-4.96%
same,outcome,[2],inactive
same,max response,[3],1.35%
CO/N=C(/C(=O)N[C@@H]1C(=O)N2C(C(=O)O)=C(Cn3ccc(=N)n3CCO)CS[C@H]12)c1csc(N)n1,max response,[1],-94.3%
same,outcome,[2],inactive
same,max response,[3],-6.11%
C[C@@H]1N[C@H]2N(C1=O)c1ccccc1[C@@]2(O)C[C@@H]1C(=O)N[C@@H](C)c2nc3ccccc3c(=O)n21,max response,[1],-21.5%
same,max response,[2],1.5%
same,outcome,[3],inactive
C=C1C(=O)O[C@H]2C1[C@H](OC(=O)/C(=C/CO)COC(=O)/C(C)=C/CO)CC(=C)[C@@H]1CC(=O)[C@@H](C)[C@@H]12 (some centres not stated),Potency,[1],11.2 µM (active)
same,max response,[2],-52.7%
same,max response,[3],-3.1%
CNC(C)C(=O)NC(C(=O)N1CCCC1c1nc(C(=O)c2ccc(F)cc2)cs1)C1CCCCC1 (configuration not stated),Potency,[1],14.6 µM (active)
same,outcome,[2],inactive; activator
same,max response,[3],-9.35%
C/C(=C\CC[C@@H](C)[C@H]1CC(O)[C@@]2(C)C3CC[C@H]4C(C)(C)[C@@H](OC5OCC(O)C(O)C5OC5OC(CO)C(O)C(O)C5O)CC[C@@]45C[C@@]35CC(O)[C@]12C)C(=O)O (some centres not stated),max response,[4],-2.5%
same,max response,[2],-0.726%
same,max response,[3],6%
COc1ccc(-c2cnc(-c3cccc4c3-c3ccccc3C4=O)o2)cc1,Potency,[1],0.112 µM (active)
same,max response,[2],-2.01%
same,Potency,[3],0.0709 µM (active)
C=C(F)c1sc(CNCCCNc2cc(=O)c3ccccc3[nH]2)c(C)c1Br,Potency,[1],6.51 µM (active)
same,max response,[2],-0.153%
same,Potency,[3],16.4 µM (active)
O=C(NCc1ccc(S(=O)(=O)c2cc(F)cc(F)c2)cc1)c1ccc2nccn2c1,Potency,[1],0.0052 µM (active)
same,Potency,[2],0.0326 µM (active)
same,Potency,[3],0.0046 µM (active)
CC(C)(C(=O)NCC(F)(F)C(F)(F)F)C(=O)NC1C(=O)Nc2ccccc2-c2ccccc21 (configuration not stated),Potency,[1],5.8 µM (active)
same,Potency,[2],16.4 µM (active)
same,Potency,[3],18.4 µM (active)
FC(F)(F)c1ccc(Nc2nc(-c3c(C(F)(F)F)nc4ccccn34)cs2)cc1,Potency,[4],5.8 µM (active)
same,Potency,[3],0.206 µM (active)
C=CC(C)(C)c1[nH]c2cc3c(cc2c1CC1NC(=O)C2CCCN2C1=O)C=CC(C)(C)O3 (configuration not stated),outcome,[1],inactive
same,outcome,[2],inactive
same,max response,[3],8.42%
C=CC1C(OC2OC(CO)C(O)C(O)C2O)OC=C(C(=O)OC)C1CC(=O)OCC1C(C)C(O)CC1C(CO)COC(=O)CC1C(C(=O)O)=COC(OC2OC(CO)C(O)C(O)C2O)/C1=C\C (configuration not stated),max response,[1],0.0453%
same,outcome,[2],inactive
same,outcome,[3],inactive
C=C(C)C(=O)OC1C(OC(C)=O)/C(C=O)=C\CC/C(CO)=C/C2OC(=O)C(=C)C21 (configuration not stated),Potency,[1],5.63 µM (active)
same,max response,[2],-6.21%
same,max response,[3],-25.3%
C/C(=C\CCC(C)CCO)C(=O)OC1(C)CCC2C(C(=O)O)=COC(OC3OC(CO)C(O)C(O)C3O)C21 (configuration not stated),outcome,[1],inactive
same,max response,[2],-20.6%
same,outcome,[3],inactive
O=C(OC1C=C(CO)C2C(OC3OC(CO)C(O)C(O)C3O)OC=CC12)c1ccc(O)cc1 (configuration not stated),max response,[1],-4.58%
same,max response,[2],-13.5%
same,outcome,[3],inactive
O=C(/C=C/c1ccccc1)OC[C@]12O[C@H]1[C@@H](O)[C@@H]1C=CO[C@@H](O[C@@H]3O[C@H](CO)[C@@H](O)[C@H](O)[C@H]3O)[C@@H]12,outcome,[1],inactive
same,outcome,[2],inactive
same,outcome,[3],inactive
CCC(C)C1NC(=O)C2CCCN2C(=O)C(NC(C)=O)C(C)OC(=O)C(Cc2ccc(OC)cc2)N(C)C(=O)C2CCCN2C(=O)C(C(C)C)NC1=O (configuration not stated) (Ac-TPIVP[NMeY](Me); ester 1-C; configuration not given here),max response,[1],-18.8%
same,outcome,[2],inactive
same,max response,[3],-2.69%
COc1ccc(C2=N[C@@H](c3ccc(Cl)cc3)[C@@H](c3ccc(Cl)cc3)N2C(=O)N2CCNC(=O)C2)c(OC(C)C)c1,max response,[1],-29%
same,max response,[2],-13.8%
same,max response,[3],6.36%
C[C@@H]1O[C@@H](O[C@H]2[C@H](O)[C@@H](O)[C@H](O[C@H]3[C@H](O[C@H]4CC[C@@]5(C)C(=CC[C@@H]6C5CC[C@]5(C)[C@@H]7[C@H](C[C@@H]65)O[C@]5(CC[C@@](C)(CO[C@@H]6O[C@H](CO)[C@@H](O)[C@H](O)[C@H]6O)O5)[C@H]7C)C4)O[C@H](CO)[C@@H](O)[C@@H]3O)O[C@@H]2CO)[C@H](O)[C@H](O)[C@H]1O (some centres not stated),Potency,[1],1.23 µM (active)
same,max response,[2],-8.19%
same,Potency,[3],0.778 µM (active)
